Measured values from PubChem BioAssay (NCATS).
Records with an inconclusive call do not appear. A call without a number means that no potency is given here. Active and inactive are the calls of the source. The call rests on the fitted dose curve; in most records, active means well fitted inhibition curve with a large enough effect; inconclusive means small, poorly fitted or top-dose-only effect; inactive means flat fitted curve, though single readings scatter.

Columns and labels:
Assay in all cases: qHTS profiling for inhibitors of Plasmodium falciparum proliferation (AID 504749); further: nearly all actives have a fitted effect of over 60% in size
Settings in all cases: P. falciparum in erythrocytes, SYBR Green DNA, 72 h; series mostly up to 28.7 µM
CP297 = test system: CP297
Method in brief: (§1)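 In a 72 h erythrocytic culture (37 C, humidified, 5% CO2) at 2.5% hematocrit and 0.3% starting parasitemia, compounds were tested; SYBR Green I in detergent lysis buffer stained parasite DNA overnight.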

CP305 = test system: CP305
Method in brief: as §1

CP315 = test system: CP315
Method in brief: as §1

CP325 = test system: CP325
Method in brief: as §1

CP329 = test system: CP329
Method in brief: as §1

DFO2036 = test system: DFO2036
Method in brief: as §1

DIV14 = test system: DIV14
Method in brief: as §1

DIV17 = test system: DIV17
Method in brief: as §1

CP335 = test system: CP335
Method in brief: as §1

DIV30 = test system: DIV30
Method in brief: as §1
Potency means the concentration at half of the fitted maximal effect.

SMILES	Potency (CP297)	Potency (CP305)	Potency (CP315)	Potency (CP325)	Potency (CP329)	Potency (DFO2036)	Potency (DIV14)	Potency (DIV17)	Potency (CP335)	Potency (DIV30)
COc1ccc2c(c1)C13CCCC[C@@H]1C(C2)N(C)CC3 (stereo partly specified)	inactive	inactive	inactive	inactive	inactive	inactive	2.69 µM (active)	3.01 µM (active)		
COc1ccc2c(c1OC)C(=O)O[C@H]2[C@@H]1c2cc3c(cc2CCN1C)OCO3	inactive	inactive	inactive	inactive	inactive		inactive	inactive	inactive	inactive
C[C@](O)(CS(=O)(=O)c1ccc(F)cc1)C(=O)Nc1ccc(C#N)c(C(F)(F)F)c1	inactive	inactive	inactive	inactive	inactive	inactive			inactive	inactive
O=P1(N(CCCl)CCCl)NCCCO1 (stereo unspecified)	inactive	inactive	inactive	inactive	inactive	inactive	inactive	inactive	inactive	inactive
O=C1OC(c2ccc(O)c(S(=O)(=O)O)c2)(c2ccc(O)c(S(=O)(=O)O)c2)c2c(Br)c(Br)c(Br)c(Br)c21	inactive	inactive	inactive	inactive	inactive	inactive	inactive	inactive	inactive	inactive
COC1CC(=C(c2cccs2)c2cccs2)C[N+](C)(C)C1 (stereo unspecified)						5.62 µM (active)			6.01 µM (active)	
CN1C(=O)CC(=O)N(c2ccccc2)c2cc(Cl)ccc21	inactive	inactive	inactive	inactive	inactive	inactive	inactive	inactive	inactive	inactive
CC(C)(C)NCC(O)c1cc(Cl)c(N)c(C(F)(F)F)c1 (stereo unspecified)	15.1 µM (active)		inactive		inactive	5.01 µM (active)	6.01 µM (active)	7.57 µM (active)		
C[C@]12CCC(=O)C=C1CC[C@@H]1[C@@H]2CC[C@]2(C)C(=O)CC[C@@H]12	inactive	inactive	inactive	inactive	inactive	inactive	inactive		inactive	inactive
COP(=S)(OC)SCN1C(=O)c2ccccc2C1=O	inactive	inactive	inactive	inactive	inactive	inactive	inactive	inactive	inactive	inactive
CC(C)NC(C)C	inactive	inactive		inactive	inactive	inactive	inactive	inactive		inactive
Clc1cccc(SC2CCNCC2)n1	inactive	inactive	inactive	inactive	inactive	inactive	inactive	inactive	inactive	inactive
CC(C)c1cccc(C(C)C)c1O		inactive	inactive	inactive		inactive		inactive	inactive	inactive
CN1CCC(O)(c2ccc(F)cc2)C(C(=O)c2ccc(F)cc2)C1 (stereo unspecified)	inactive	inactive	inactive	inactive	inactive	inactive	inactive	inactive	inactive	inactive
C=C(C)[C@H]1CN[C@H](C(=O)O)[C@H]1CC(=O)O		inactive	inactive	inactive	inactive	inactive	inactive	inactive		inactive
Clc1ccc(C(c2ccc(Cl)cc2)C(Cl)(Cl)Cl)cc1		inactive	inactive	inactive	inactive	inactive			inactive	

SMILES	Potency (CP297)	Potency (CP305)	Potency (CP315)	Potency (CP325)	Potency (CP329)	Potency (DFO2036)	Potency (DIV14)	Potency (DIV17)	Potency (CP335)	Potency (DIV30)
C=CCN1C[C@H](C)N([C@H](c2ccc(C(=O)N(CC)CC)cc2)c2cccc(OC)c2)C[C@H]1C		inactive	inactive	inactive	inactive					inactive
NNc1ccccc1	inactive	inactive		inactive	inactive	inactive	inactive	inactive	inactive	inactive
CN1C(=O)NC(=O)C(C)(C2=CCCCC2)C1=O (stereo unspecified)	inactive	inactive	inactive	inactive	inactive	inactive	inactive	inactive	inactive	inactive
NC(=O)c1cc([N+](=O)[O-])cc([N+](=O)[O-])c1	inactive	inactive	inactive							inactive
Cc1nnc2n1-c1ccc(Cl)cc1C(c1ccccc1)=NC2	inactive	inactive	inactive	inactive	inactive	inactive	inactive	inactive		
CN1C(=O)C(O)N=C(c2ccccc2)c2cc(Cl)ccc21 (stereo unspecified)	inactive	inactive	inactive	inactive	inactive	inactive	inactive	inactive	inactive	inactive
COP(=S)(OC)Oc1ccc(S(=O)(=O)N(C)C)cc1	inactive	inactive	inactive	inactive	inactive	inactive	inactive	inactive	inactive	inactive
O=C(N/N=C/c1ccc([N+](=O)[O-])o1)c1cc([N+](=O)[O-])cc([N+](=O)[O-])c1O						3.98 µM (active)	inactive			
CCOP(=S)(OCC)Oc1ccc2c(C)c(Cl)c(=O)oc2c1			inactive				inactive	inactive		
Oc1ccc(Cl)cc1	inactive	inactive	inactive	inactive	inactive	inactive	inactive	inactive		inactive
CC(C)(C)NCC(O)c1ccccc1Cl (stereo unspecified)	13.5 µM (active)	inactive	inactive	inactive	inactive	inactive	8.49 µM (active)	6.01 µM (active)		
COC(=O)C(c1ccccc1)C1CCCCN1 (stereo unspecified)	inactive	inactive	inactive	inactive	inactive	inactive			inactive	inactive
O=C1c2ccccc2C(=O)c2ccccc21	inactive		inactive	inactive	inactive	inactive				
O=C1CN=C(c2ccccc2)c2cc([N+](=O)[O-])ccc2N1	inactive	inactive	inactive	inactive	inactive	inactive		inactive	inactive	inactive
Nc1ccc([As](=O)(O)O)cc1	inactive	inactive	inactive	inactive	inactive	inactive	inactive	inactive	inactive	inactive
